Experiment [1] addresses Rap guanine nucleotide exchange factor 3 (Homo sapiens) (UniProt O95398). As to the kind of experiment: Confirmatory qHTS for agonist of cAMP-regulated guanine nucleotide exchange factor 3 (EPAC1) (AID 1645881).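 Further: EPAC1 catalysed release of BODIPY-GDP from Rap1B seen as fluorescence loss; 100% = effect of cAMP agonist control; nearly all actives have a fitted effect of over 75% in size.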 On the technique in general: Quantitative high-throughput screening tests each substance at several concentrations.
For experiment [2] the target is unchanged. As to the kind of experiment: Counterscreen qHTS for agonist of cAMP-regulated guanine nucleotide exchange factor 3 (EPAC1) (AID 1645889). Further: nearly all actives have a fitted effect of over 40% in size. Further: potency means the concentration at half of the fitted maximal effect. On activation: % of control where 0% means no effect. In a few lines: (§1)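 Measured: fluorescence of BODIPY-GDP bound to Rap1B, which falls as exchange proceeds. Conditions include 50 uM competing GDP, 5 and 30 min reads, and a later cAMP challenge for antagonist detection.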
On the technique in general: A counterscreen serves to expose hits that act by an unwanted route or on another target.

Experiment [3] concerns the target Rap guanine nucleotide exchange factor 4 (Homo sapiens) (UniProt Q8WZA2). As to the kind of experiment: Confirmatory qHTS for agonist of cAMP-regulated guanine nucleotide exchange factor 4 (EPAC2) (AID 1645884).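 Further: nucleotide exchange releases bodipy-GDP from Rap1 and this lowers its fluorescence; nearly all actives have a fitted effect of over 65% in size.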 Further: potency means the concentration at half of the fitted maximal effect. On activation: on the % scale 0 is the no-effect control and ±100 the full control effect.
Experiment [4] shares this target. As to the kind of experiment: Confirmatory qHTS for antagonist of cAMP-regulated guanine nucleotide exchange factor 4 (EPAC2) (AID 1645885). Further: nearly all actives have a fitted effect of over 25% in size. Further: potency means the concentration at half of the fitted maximal effect. On activity change, negative = inhibition: on the % scale 0 is the no-effect control and ±100 the full control effect.
Experiment [5] has as its target Rap guanine nucleotide exchange factor 3 (Homo sapiens) (UniProt O95398). The experiment in a line: Counterscreen qHTS for antagonist of cAMP-regulated guanine nucleotide exchange factor 3 (EPAC1) (AID 1645888). Further: % of control where 0% means no effect. The method in brief:
as §1

Experiment [6] addresses Tyrosyl-DNA phosphodiesterase 1 (Homo sapiens) (UniProt Q9NUW8). As to the kind of experiment: Confirmation Assay for Inhibitors of Tyrosyl-DNA Phosphodiesterase (TDP1) (AID 489007). Further: potency means the concentration at half of the fitted maximal effect; nearly all actives have a fitted effect of over 40% in size. The note with it: recombinant human TDP1 enzymatic activity, dose-response. The method in brief: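 AlphaScreen assay of tyrosine-FITC cleavage from a biotinylated DNA substrate (15 nM) by E. coli-expressed human Tdp1 (1 nM). Sequence: compound preincubation 15 min, reaction 5 min, bead detection 10 min, all at room temperature. No-enzyme wells give maximum signal.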

Experiment [7] has as its target Cytochrome P450 1A2 (Homo sapiens) (UniProt P05177). The experiment in a line: p450-cyp1a2 (AID 410; calls by dose curve; further: potency means the concentration at half of the fitted maximal effect). The method in brief:
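Luminescent demethylation readout: Luciferin-ME (100uM, equal to Km) turned over by 20nM CYP1A2 for 60 min at room temperature after NADPH regeneration addition, following 10 min compound preincubation. Normalization used 57 uM furafylline as full inhibition.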

Experiment [8] deals with Glucocorticoid receptor (Homo sapiens) (UniProt P04150). The experiment in a line: GR-GFP Redistribution (AID 450;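 active means compounds whose dose series gives a full or clear partial fitted curve of increased nuclear translocation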; further: potency means the concentration at half of the fitted maximal effect). The note with it: U2OS GR-GFP nuclear translocation, laser cytometry, 2 h.
Glucocorticoid receptor (Homo sapiens), sequence (P04150 whole entry, looked up, the tested form may be a part): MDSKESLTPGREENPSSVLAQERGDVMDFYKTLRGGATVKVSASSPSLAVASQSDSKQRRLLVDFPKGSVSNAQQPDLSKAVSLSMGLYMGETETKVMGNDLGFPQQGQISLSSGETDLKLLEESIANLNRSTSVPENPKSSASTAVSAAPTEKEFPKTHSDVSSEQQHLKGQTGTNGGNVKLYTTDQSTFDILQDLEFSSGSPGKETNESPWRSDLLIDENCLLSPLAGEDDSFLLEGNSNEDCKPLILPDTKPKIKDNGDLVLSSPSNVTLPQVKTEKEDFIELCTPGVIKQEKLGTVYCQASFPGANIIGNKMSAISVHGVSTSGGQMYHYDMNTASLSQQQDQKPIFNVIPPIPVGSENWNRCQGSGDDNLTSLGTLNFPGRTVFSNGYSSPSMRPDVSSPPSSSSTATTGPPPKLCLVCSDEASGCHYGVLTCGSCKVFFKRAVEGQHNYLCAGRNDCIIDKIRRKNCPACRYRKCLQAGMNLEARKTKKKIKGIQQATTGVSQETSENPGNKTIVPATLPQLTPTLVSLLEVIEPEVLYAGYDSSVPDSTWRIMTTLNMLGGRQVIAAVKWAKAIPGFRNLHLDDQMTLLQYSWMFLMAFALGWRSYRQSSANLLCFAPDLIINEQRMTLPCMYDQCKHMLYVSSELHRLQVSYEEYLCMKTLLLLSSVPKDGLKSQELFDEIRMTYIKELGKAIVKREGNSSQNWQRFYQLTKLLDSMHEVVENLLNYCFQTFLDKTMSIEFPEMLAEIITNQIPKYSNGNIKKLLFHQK
The target is the same in experiment [9]. As to the kind of experiment: GR-EFC Redistribution (AID 451; calls by dose curve; further: potency means the concentration at half of the fitted maximal effect). The note with it: CHO-K1 GR-EFC translocation, beta-gal luminescence, 2 h. The method in brief: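 CHO-K1 cells stably expressing nuclear-localized β-gal enzyme acceptor and GR fused C-terminally to the enzyme donor fragment; ligand-driven nuclear translocation restores β-gal by complementation. Compounds titrated up to 46 uM final, 2 h at 37 °C; luminescence read.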

Experiment [10] addresses Mitogen-activated protein kinase 10 (Mus musculus) (UniProt Q61831). The experiment in a line: JNK3 AlphaScreen Assay (AID 530; active means well fitted curve in either direction with a large enough effect, not every such curve was filed as active;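 further: kinase came from lysate of stimulated human HepG2 cells; signal reports phosphorylation of biotinylated GST-cJun 1-79 at Ser73 with 10 µM ATP; series mostly up to about 57 µM; on the % scale 0 is the no-effect control and ±100 the full control effect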). The method in brief: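 Phosphorylation of biotinylated GST-cJun(1-79) at Ser73 is measured by AlphaScreen proximity luminescence. Enzyme is JNK3 in HepG2 lysates activated with interleukin-1beta and tumor necrosis factor alpha; ATP is 10 uM final.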
A general note: Alpha assays give light when donor and acceptor beads are brought close together.

Experiment [11] has as its target 3',5'-cyclic-AMP phosphodiesterase 4B (Homo sapiens) (UniProt Q07343). The experiment in a line: qHTS Assay for Inhibitors of PDE-IV (AID 607; active means well fitted activation curve with a large enough effect in the main read-out, with a control signal flat, not every such curve was filed as active; further: % of control where 0% means no effect). In a few lines:
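HEK293 ACTOne cells with CNG channel (1000/well), endogenous PDE4; membrane potential dye, compounds up to 22.9 uM final. Fluorescence Ex 535/Em 590; RO 20-1724 (100 uM final) as reference.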

The target of experiment [12] is Cytochrome P450 2C9 (Homo sapiens) (UniProt P11712). As to the kind of experiment: qHTS Assay for Inhibitors and Substrates of Cytochrome P450 2C9 (AID 883). Further: on the % scale 0 is the no-effect control and ±100 the full control effect; nearly all actives have a fitted effect of over 60% in size. In a few lines: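 CYP2C9 deoxyluciferin hydroxylation, 37C, 60 min with NADPH regeneration; 10nM enzyme, 100uM Luciferin-H (KM). Glo detection reagent stopped reaction; luminescence normalized to sulphaphenazole (57uM) full inhibition.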

For experiment [13], the target named is Cytochrome P450 3A4 (Homo sapiens) (UniProt P08684). The experiment in a line: qHTS Assay for Activators of Cytochrome P450 3A4 (AID 885). Further: nearly all actives have a fitted effect of over 65% in size. In a few lines:
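Human CYP3A4 dealkylates Luciferin-PPXE to luciferin, which luciferase detection converts to light. Substrate was at its KM (25uM), buffer 200mM KPO4, reaction 60 min at RT.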

For experiment [14], the target named is Cytochrome P450 2D6 (Homo sapiens) (UniProt P10635). As to the kind of experiment: qHTS Assay for Inhibitors and Substrates of Cytochrome P450 2D6 (AID 891).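 Further: luciferin methyl ether substrate demethylated by CYP2D6 with NADPH regeneration; on the % scale 0 is the no-effect control and ±100 the full control effect; nearly all actives have a fitted effect of over 60% in size.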 The method in brief: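 Luminescent read-out of luciferin formed by 5 nM human CYP2D6 demethylating 30 uM Luciferin-ME EGE (Km level) over 60 min at room temperature after NADPH regeneration addition. Data normalized to full inhibition by 1.43 uM quinidine.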

The target in experiment [15] is Cytochrome P450 2C19 (Homo sapiens) (UniProt P33261). The experiment in a line: qHTS Assay for Inhibitors and Substrates of Cytochrome P450 2C19 (AID 899). Further: on the % scale 0 is the no-effect control and ±100 the full control effect; nearly all actives have a fitted effect of over 60% in size. The method in brief:
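In 50mM KPO4, the reaction held 5nM enzyme and KM-level (10uM) Luciferin-H EGE; it ran 60 min at 37C after NADPH regeneration and a 10 min compound preincubation. Luminescence values were scaled to 57uM ketoconazole as complete inhibition.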

Experiment [16] deals with DNA dC->dU-editing enzyme APOBEC-3G (Homo sapiens) (UniProt Q9HC16). The experiment in a line: qHTS for inhibitors of Vif-A3G interactions: Validation (AID 588379). Further: 0% is about no effect. In a few lines:
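Yellow fluorescence (Ex 488, Em 500-530) of Vif-coexpressing HeLa A3G-eYFP cells, scanned by Acumen cytometer, reports blocked A3G degradation. Cells plated at 700/well overnight at 37 deg C before compound addition, then a further overnight compound incubation at 37 deg C.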

Experiment [17] deals with Tumor susceptibility gene 101 protein (Homo sapiens) (UniProt Q99816). As to the kind of experiment: qHTS Assay for Iinhibitors of HIV-1 Budding by Blocking the Interaction of PTAP/TSG101: Hit Validation (AID 651600). Further: nearly all actives have a fitted effect of over 70% in size. Further: potency means the concentration at half of the fitted maximal effect. On activity change, negative = inhibition: on the % scale 0 is the no-effect control and ±100 the full control effect. The method in brief: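 Displacement of a FITC-labeled PTAP-motif peptide (50 nM) from the Tsg101 binding domain (10 uM) was monitored by fluorescence polarization after a 20 min room-temperature incubation.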
Tumor susceptibility gene 101 protein (Homo sapiens), sequence (Q99816 whole entry, looked up, the tested form may be a part): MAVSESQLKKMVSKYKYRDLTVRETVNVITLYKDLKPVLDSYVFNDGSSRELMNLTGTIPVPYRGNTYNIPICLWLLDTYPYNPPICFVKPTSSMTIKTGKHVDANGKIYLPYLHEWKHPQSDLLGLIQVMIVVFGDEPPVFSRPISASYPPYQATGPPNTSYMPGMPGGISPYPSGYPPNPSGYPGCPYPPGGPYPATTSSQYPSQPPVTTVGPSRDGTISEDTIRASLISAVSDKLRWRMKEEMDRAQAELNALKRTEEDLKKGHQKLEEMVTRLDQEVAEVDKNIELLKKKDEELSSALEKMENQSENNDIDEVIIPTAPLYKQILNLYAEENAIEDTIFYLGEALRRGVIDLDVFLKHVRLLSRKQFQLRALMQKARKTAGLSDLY

Values without a mark were called inactive. Inconclusive results are not listed. Activity calls are given as the source filed them. Unless noted, the call rests on the fitted dose curve; in most records, active means well fitted curve in the direction sought with a large enough effect; inconclusive means small, poorly fitted or top-dose-only effect, or another doubt; inactive means no such curve, though single readings can be large; an effect the other way counts as inactive or inconclusive. A value given as a limit tells only on which side of the number the result lay.

Rap guanine nucleotide exchange factor 3 (Homo sapiens), sequence (O95398 whole entry, looked up): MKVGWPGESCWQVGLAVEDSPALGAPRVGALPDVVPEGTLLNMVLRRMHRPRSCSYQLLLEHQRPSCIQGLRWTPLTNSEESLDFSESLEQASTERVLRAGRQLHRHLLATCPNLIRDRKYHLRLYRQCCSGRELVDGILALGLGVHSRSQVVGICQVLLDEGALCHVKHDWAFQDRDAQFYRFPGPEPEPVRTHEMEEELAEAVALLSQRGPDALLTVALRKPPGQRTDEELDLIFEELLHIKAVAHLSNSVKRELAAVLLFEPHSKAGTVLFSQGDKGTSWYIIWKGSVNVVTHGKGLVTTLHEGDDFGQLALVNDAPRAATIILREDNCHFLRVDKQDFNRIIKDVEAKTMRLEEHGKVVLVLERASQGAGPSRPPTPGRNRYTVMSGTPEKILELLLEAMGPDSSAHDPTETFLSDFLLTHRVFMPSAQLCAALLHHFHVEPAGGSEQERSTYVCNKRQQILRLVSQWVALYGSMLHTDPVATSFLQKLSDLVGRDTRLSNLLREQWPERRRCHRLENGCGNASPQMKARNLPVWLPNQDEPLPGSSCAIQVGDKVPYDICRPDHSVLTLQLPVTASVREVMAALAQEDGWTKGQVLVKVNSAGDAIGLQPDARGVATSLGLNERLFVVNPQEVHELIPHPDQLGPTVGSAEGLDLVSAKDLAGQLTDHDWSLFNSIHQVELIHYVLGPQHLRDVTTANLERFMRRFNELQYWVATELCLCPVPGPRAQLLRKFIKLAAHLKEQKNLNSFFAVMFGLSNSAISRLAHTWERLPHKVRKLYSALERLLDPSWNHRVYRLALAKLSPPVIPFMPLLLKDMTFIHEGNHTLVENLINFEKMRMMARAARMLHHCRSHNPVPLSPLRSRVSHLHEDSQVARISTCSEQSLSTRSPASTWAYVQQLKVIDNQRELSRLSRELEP
Rap guanine nucleotide exchange factor 4 (Homo sapiens), sequence (Q8WZA2 whole entry, looked up): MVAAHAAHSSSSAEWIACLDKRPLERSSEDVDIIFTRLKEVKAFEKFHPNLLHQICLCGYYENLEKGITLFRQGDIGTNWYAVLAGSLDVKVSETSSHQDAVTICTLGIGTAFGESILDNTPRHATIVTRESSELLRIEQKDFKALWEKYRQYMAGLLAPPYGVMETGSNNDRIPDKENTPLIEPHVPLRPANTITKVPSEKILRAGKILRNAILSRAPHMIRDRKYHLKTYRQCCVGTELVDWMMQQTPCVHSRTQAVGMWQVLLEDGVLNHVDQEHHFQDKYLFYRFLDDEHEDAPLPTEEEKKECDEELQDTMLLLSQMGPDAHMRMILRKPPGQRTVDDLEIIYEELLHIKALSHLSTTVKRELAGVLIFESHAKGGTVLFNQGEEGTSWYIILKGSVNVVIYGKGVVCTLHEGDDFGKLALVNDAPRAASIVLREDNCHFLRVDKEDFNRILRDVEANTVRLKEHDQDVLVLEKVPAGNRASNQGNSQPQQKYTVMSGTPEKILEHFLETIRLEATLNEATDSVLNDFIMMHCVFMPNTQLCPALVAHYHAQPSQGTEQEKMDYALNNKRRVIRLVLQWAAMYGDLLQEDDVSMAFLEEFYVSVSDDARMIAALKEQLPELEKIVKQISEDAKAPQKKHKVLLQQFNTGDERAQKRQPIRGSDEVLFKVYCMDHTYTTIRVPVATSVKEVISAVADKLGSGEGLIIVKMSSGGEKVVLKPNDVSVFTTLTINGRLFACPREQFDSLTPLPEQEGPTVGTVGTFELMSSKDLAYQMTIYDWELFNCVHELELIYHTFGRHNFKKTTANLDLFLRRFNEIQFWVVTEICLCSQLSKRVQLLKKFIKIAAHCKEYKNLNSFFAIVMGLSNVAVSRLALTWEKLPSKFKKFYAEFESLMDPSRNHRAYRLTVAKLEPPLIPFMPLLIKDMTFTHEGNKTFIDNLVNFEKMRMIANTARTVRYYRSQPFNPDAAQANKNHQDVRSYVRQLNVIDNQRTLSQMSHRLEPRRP
Cytochrome P450 2C19 (Homo sapiens), sequence (P33261 whole entry, looked up): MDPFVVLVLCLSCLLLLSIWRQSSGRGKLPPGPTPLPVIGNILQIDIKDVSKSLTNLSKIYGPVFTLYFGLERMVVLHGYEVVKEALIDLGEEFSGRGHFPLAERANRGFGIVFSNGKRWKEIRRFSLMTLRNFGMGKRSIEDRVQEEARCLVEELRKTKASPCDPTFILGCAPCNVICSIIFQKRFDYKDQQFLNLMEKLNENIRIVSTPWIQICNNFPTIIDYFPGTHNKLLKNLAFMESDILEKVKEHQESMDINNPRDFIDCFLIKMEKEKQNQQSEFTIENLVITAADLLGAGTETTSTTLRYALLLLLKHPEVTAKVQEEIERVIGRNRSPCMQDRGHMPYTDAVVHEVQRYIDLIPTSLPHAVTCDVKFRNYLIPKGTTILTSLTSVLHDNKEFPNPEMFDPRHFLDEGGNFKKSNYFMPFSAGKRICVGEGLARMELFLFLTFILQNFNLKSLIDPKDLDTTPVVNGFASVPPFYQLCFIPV
Cytochrome P450 3A4 (Homo sapiens), sequence (P08684 whole entry, looked up): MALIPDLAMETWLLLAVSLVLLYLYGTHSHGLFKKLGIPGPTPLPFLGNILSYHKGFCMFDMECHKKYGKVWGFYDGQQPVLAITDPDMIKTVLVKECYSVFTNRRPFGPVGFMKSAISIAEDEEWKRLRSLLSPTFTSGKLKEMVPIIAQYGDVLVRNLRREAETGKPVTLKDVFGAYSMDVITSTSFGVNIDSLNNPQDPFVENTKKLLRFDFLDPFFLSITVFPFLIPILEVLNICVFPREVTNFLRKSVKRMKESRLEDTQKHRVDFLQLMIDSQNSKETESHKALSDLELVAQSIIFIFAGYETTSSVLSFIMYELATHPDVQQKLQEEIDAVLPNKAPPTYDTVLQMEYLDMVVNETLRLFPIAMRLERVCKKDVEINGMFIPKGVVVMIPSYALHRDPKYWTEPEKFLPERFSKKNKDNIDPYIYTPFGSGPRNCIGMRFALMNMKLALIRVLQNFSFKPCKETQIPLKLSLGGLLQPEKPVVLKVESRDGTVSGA
3',5'-cyclic-AMP phosphodiesterase 4B (Homo sapiens), sequence (Q07343 whole entry, looked up): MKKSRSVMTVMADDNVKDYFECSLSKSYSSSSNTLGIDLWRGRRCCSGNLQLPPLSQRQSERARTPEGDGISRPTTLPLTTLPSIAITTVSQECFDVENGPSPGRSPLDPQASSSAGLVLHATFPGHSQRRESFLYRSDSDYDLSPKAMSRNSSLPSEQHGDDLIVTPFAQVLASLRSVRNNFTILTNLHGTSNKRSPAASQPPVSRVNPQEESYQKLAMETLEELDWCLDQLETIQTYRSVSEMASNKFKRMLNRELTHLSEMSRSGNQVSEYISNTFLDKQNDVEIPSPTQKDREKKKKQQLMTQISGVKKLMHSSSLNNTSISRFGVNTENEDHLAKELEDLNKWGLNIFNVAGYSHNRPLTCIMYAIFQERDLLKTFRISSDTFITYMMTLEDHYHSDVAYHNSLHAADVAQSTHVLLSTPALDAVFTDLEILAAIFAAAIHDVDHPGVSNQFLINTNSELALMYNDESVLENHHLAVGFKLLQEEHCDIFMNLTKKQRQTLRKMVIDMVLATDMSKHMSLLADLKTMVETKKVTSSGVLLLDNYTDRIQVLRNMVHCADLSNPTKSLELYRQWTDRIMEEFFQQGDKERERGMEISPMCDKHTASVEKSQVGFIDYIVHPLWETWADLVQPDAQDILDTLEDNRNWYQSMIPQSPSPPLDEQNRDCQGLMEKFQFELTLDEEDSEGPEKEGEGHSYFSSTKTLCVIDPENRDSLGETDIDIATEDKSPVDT

As to `COC(=O)c1ccc2nc(-c3ccc(C)cc3)c(Cc3cccc(F)c3)n2c1`, the Potency entry in experiment [1] and in experiment [2] was “inactive” in each case.

As to `Cc1cc([N+](=O)[O-])c2[nH]c(C(=O)N/N=C/c3ccccc3C(=O)O)c(-c3ccccc3)c2c1`, the Potency entry in [3] and in experiment [2] was “inactive” in each case.

Regarding `CC1CCCN(C(=O)c2ccc(-c3ccccc3Cl)o2)C1` (stereo unspecified), the Potency entry in [4] and in [5] was “inactive” each time.

Take `O=C(O)c1ccc(Nc2nc(-c3cc4ccccc4oc3=O)cs2)cc1O`: the Potency in experiment [6] is 63.1 µM (active). The Potency entry in experiment [3], in experiment [4] and in experiment [5] was “inactive” throughout.

In the case of `COc1cc2cc(Oc3ccc4ccc(=O)oc4c3)c(=O)oc2cc1O`, the Potency is 2 µM (active) in experiment [7], over 46 µM in experiment [8] and over 46 µM in experiment [9]. In addition, the Potency result in [10], in experiment [11], in [12], in [14], in experiment [15] and in experiment [4] was “inactive” in each case. The call in experiment [13] and in [16] was inactive. Besides, the activation in [3] was 1.41% [at 17.1 µM, percent relative to cAMP agonist control]. Moreover, in experiment [5], the activity change, negative = inhibition was -3.83% [at 30.8 µM].

`O=S(=O)(c1ccc2[nH]c3c(c2c1)CCCC3)N1CCCCC1`: the Potency entry in [4] is “inactive”.

Regarding `O=S(=O)(c1ccccc1)c1nc(Nc2cccc(O)c2)sc1Cl`, the Potency entry in experiment [4] and in experiment [5] was “inactive” each time.

`COc1cc(/C=C2\SC(=Nc3ccccc3)N(CCc3c[nH]c4ccccc34)C2=O)ccc1OC(C)C(=O)O` (stereo unspecified): the Potency entry in experiment [3], in experiment [4] and in experiment [2] was “inactive” in each case.

For `Oc1ccc(Br)cc1CNc1cccc2cccnc12`, in [4], the Potency was 33.8 µM (active). In [5], the Potency entry is “inactive”.

As to `COc1cccc(CNc2cccc3cccnc23)c1O`, the Potency entry in experiment [4] and in [5] was “inactive” throughout.

Take `CC1(Cc2cc(Cl)ccc2C(F)(F)F)C(=O)Nc2c(Cl)cccc21` (stereo unspecified): the Potency entry in experiment [3] and in experiment [2] was “inactive” throughout. Moreover, in experiment [4], the Potency is 30.1 µM (active).

As for `N=C1/C(=C\c2ccc(-c3cccc(C(=O)O)c3)o2)C(=O)N=C2SC=C(c3ccccc3)N12`, the Potency in experiment [3] is 100 µM (active). The Potency result in [5] and in experiment [2] was “inactive” throughout.

With `Cc1cc2nc3c(=O)n(Cc4ccccc4)c(=O)[nH]c3nc2cc1N`, the Potency in [17] is 3.66 µM (active). In addition, the activation in experiment [3] is 16.2% [at 17.1 µM, percent relative to cAMP agonist control]. Moreover, in [4], the Potency result was “inactive”. In [5], the activity change, negative = inhibition was 0.816% [at 30.8 µM].

As to `O=C(c1ccccc1)c1ccc(O)cc1O`, in [17], the Potency was 5.8 µM (active). Also, the activation is 17% [at 17.1 µM, percent relative to cAMP agonist control] in experiment [3] and 6.44% [at 30.8 µM] in experiment [2]. Further, in [4], the Potency entry is “inactive”. The activity change, negative = inhibition in [5] is -16.9% [at 30.8 µM].

Regarding `CCN(CC)C1=CC2=CC(=C(C#N)C#N)CCC2CC1` (stereo unspecified), the Potency entry in [17] and in experiment [5] was “inactive” each time. In addition, the Potency was 112 µM (active) in experiment [3] and 25.1 µM (active) in experiment [2].

Regarding `Cc1nc(Cl)c2c(n1)NC1=C(O2)C(=O)CCC1`, the Potency in experiment [17] was 18.3 µM (active). Further, in experiment [3], the activation was 10.5% [at 17.1 µM, percent relative to cAMP agonist control]. The Potency result in experiment [4] is “inactive”. In addition, the activity change, negative = inhibition in [5] is 20% [at 30.8 µM].

Values taken from PubChem BioAssay (NCATS).
